Assay [1] in a line: qHTS assay for small molecules that induce genotoxicity in human embryonic kidney cells expressing luciferase-tagged ATAD5 (AID 651632). Also: nearly all actives have a fitted effect of over 15% in size. Also: potency is read from the fitted curve at half-maximal effect. The method in brief:
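Cells were seeded at 2,000 per well, dosed with compound, and incubated 16 hr at 37C in 5% CO2. Luciferase activity was then quantified after a 30 min room-temperature incubation with Amplite.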

The nature of assay [2]: qHTS assay for small molecules that induce genotoxicity in human embryonic kidney cells expressing luciferase-tagged ATAD5 - cell viability (AID 651634; calls by dose curve; also: nearly all actives have a fitted effect of over 25% in size; also: potency is read from the fitted curve at half-maximal effect). The essentials:
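Cells (HEK293T, luciferase-tagged ATAD5) are seeded at 2,000 per well, dosed with compound or DMSO vehicle, and incubated 15.5 hr at 37C and 5% CO2. CellTiter-Fluor is added for 30 min before fluorescence is measured.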
For orientation: qHTS replaces the single test concentration by a dilution series.

Assay [3] can be described thus: qHTS assay for small molecule disruptors of the mitochondrial membrane potential - cell viability (AID 720634; calls by dose curve; also: nearly all actives have a fitted effect of over 20% in size; also: potency is read from the fitted curve at half-maximal effect). The method in brief:
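Cytotoxicity was measured by ATP quantitation in HepG2 wells that had first been treated with compound for 1 hr and stained with m-MPI dye; CellTiter-Glo incubation was 30 min at room temperature.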

Assay [4] can be described thus: qHTS assay for small molecule disruptors of the mitochondrial membrane potential (AID 720635). Also: potency is read from the fitted curve at half-maximal effect. The method in brief: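 HepG2 cells (2,000/well) attached overnight at 37C, then took compound for 1 hr at 37C, 5% CO2. Mito-MPS dye was added for 30 min; fluorescence was read at 490/535 nm (monomers) and 540/590 nm (aggregates).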
The nature of assay [5]: qHTS assay to test for compound auto fluorescence at 590 nm (red) in HepG2 cells (AID 720674). Also: % is scaled to controls: 0 for no effect and ±100 for the full control effect. The essentials: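 Rose Bengal sodium served as the red fluorophore standard. HepG2 monolayers (overnight attachment, MEM with 10% FBS) were exposed to test compounds for 1 hr at 37 C and read at Ex 540/Em 590 nm.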
A short description of assay [6]: qHTS assay to test for compound auto fluorescence at 535 nm (green) in HepG2 cells (AID 720675). Also: % is scaled to controls: 0 for no effect and ±100 for the full control effect.
The nature of assay [7]: qHTS assay to test for compound auto fluorescence at 460 nm (blue) in HEK293 cells (AID 720678). Also: % is scaled to controls: 0 for no effect and ±100 for the full control effect. The essentials: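 Triamterene serves as the blue fluorophore standard. Compound signal at 405/460 nm is read in HEK293 wells (2,000 cells, 10% dialyzed FBS) after overnight treatment at 37C.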
Assay [8] in a line: qHTS assay to test for compound auto fluorescence at 590 nm (red) in HEK293 cells (AID 720679). Also: % is scaled to controls: 0 for no effect and ±100 for the full control effect. The essentials: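 We plated HEK293 cells in 10% dialyzed FBS medium, let them adhere for 4-5 hr, then added 23 nL compound. Overnight at 37C and 5% CO2 preceded fluorescence measurement at 540/590nm.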
A short description of assay [9]: qHTS assay to test for compound auto fluorescence at 535 nm (green) in HEK293 cells (AID 720680). Also: % is scaled to controls: 0 for no effect and ±100 for the full control effect.
The nature of assay [10]: qHTS assay to test for compound auto fluorescence at 460 nm (blue) in HEK293 cell free culture (AID 720681). Also: % is scaled to controls: 0 for no effect and ±100 for the full control effect. The method in brief: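 Test compounds were pinned into cell-free culture medium (DMEM with 10% FBS) and fluorescence was read directly at Ex/Em 405/460 nm. Signals were expressed as fluorescence equivalents of triamterene, with DMSO vehicle as control.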
The nature of assay [11]: qHTS assay to test for compound auto fluorescence at 535 nm (green) in HEK293 cell free culture (AID 720682). Also: % is scaled to controls: 0 for no effect and ±100 for the full control effect. The method in brief:
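Cell-free medium (DMEM, 10% FBS) receives compound or DMSO by pintool. Plate read directly at Ex 485/Em 535 nm. Signal converted to fluorescein equivalency.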

The nature of assay [12]: qHTS assay to test for compound auto fluorescence at 590 nm (red) in HEK293 cell free culture (AID 720683). Also: % is scaled to controls: 0 for no effect and ±100 for the full control effect. The essentials:
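Tox21 10K library compounds were pinned into cell-free DMEM with 10% FBS and fluorescence was read at excitation 540 nm. Activity is expressed as Rose Bengal sodium equivalency.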

The nature of assay [13]: qHTS assay to test for compound auto fluorescence at 460 nm (blue) in HepG2 cell free culture (AID 720685). Also: % is scaled to controls: 0 for no effect and ±100 for the full control effect. The essentials:
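Cell-free plates of MEM plus 10% FBS received 23 nL compound or DMSO vehicle; blue-channel (405/460 nm) intensity scored against triamterene as reference fluorophore.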

A short description of assay [14]: qHTS assay to test for compound auto fluorescence at 535 nm (green) in HepG2 cell free culture (AID 720686). Also: % is scaled to controls: 0 for no effect and ±100 for the full control effect.
Assay [15] in a line: qHTS assay to test for compound auto fluorescence at 460 nm (blue) in HepG2 cells (AID 720687). Also: % is scaled to controls: 0 for no effect and ±100 for the full control effect. The essentials:
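Cells (2,000/well in MEM with 10% FBS) attached overnight at 37 C, then were exposed to compound or DMSO for 1 hr at 37 C, 5% CO2. Fluorescence read at Ex/Em 405/460 nm, expressed as triamterene-equivalent signal.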

Assay [16] concerns the target Glucocorticoid receptor (Homo sapiens) (UniProt P04150). In words: qHTS assay to identify small molecule agonists of the glucocorticoid receptor (GR) signaling pathway (AID 720691; active = well fitted activation curve with a large enough effect in the signal ratio in the repeat runs, not every such curve was filed as active; the % refers to the signal ratio; also: % is scaled to controls: 0 for no effect and ±100 for the full control effect). The essentials: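 Steps: seed GR-bla HeLa cells, incubate 4 h at 37 C/5% CO2; pin-transfer DMSO-dissolved compounds; incubate 18 h at 37 C; add LiveBLAzer B/G FRET substrate; after 2 h at room temperature, measure fluorescence.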

A short description of assay [17]: qHTS assay for small molecule agonists of the p53 signaling pathway - cell viability (AID 651633; calls by dose curve; also: nearly all actives have a fitted effect of over 30% in size; also: potency is read from the fitted curve at half-maximal effect). The essentials:
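p53RE-bla cells, seeded at 4,000 per well and rested 5 h at 37 C/5% CO2, received compounds in DMSO for 16 h at 37 C. CellTiter-Glo was then added, and luminescence was read after 30 min at room temperature to gauge cytotoxicity.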

The nature of assay [18]: qHTS assay to test for compound auto fluorescence at 590 nm (red) in HepG2 cell free culture (AID 720684). Also: % is scaled to controls: 0 for no effect and ±100 for the full control effect. The method in brief: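 Ex 540 / Em 590 nm read of compound in cell-free MEM (10% FBS). Rose Bengal sodium reference.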

Molecules are shown by their SMILES. Values joined by “and” are separate entries in the source; they are usually repeats but may differ in a detail not shown here. Equal entries are not always repeated. Unmarked numbers belong to inactive results. Results filed as inconclusive are left out. Active and inactive are the calls of the source. Unless noted, calls follow the shape of the dose curve; as a rule, active = well fitted curve in the direction sought with a large enough effect in the repeat runs; inconclusive = weak or mixed curves; inactive = no such curve, though single readings can be large; an effect the other way counts as inactive or inconclusive.

The results in this text go back to PubChem BioAssay (Tox21).

Chain of Glucocorticoid receptor (Homo sapiens) (P04150 whole entry, looked up): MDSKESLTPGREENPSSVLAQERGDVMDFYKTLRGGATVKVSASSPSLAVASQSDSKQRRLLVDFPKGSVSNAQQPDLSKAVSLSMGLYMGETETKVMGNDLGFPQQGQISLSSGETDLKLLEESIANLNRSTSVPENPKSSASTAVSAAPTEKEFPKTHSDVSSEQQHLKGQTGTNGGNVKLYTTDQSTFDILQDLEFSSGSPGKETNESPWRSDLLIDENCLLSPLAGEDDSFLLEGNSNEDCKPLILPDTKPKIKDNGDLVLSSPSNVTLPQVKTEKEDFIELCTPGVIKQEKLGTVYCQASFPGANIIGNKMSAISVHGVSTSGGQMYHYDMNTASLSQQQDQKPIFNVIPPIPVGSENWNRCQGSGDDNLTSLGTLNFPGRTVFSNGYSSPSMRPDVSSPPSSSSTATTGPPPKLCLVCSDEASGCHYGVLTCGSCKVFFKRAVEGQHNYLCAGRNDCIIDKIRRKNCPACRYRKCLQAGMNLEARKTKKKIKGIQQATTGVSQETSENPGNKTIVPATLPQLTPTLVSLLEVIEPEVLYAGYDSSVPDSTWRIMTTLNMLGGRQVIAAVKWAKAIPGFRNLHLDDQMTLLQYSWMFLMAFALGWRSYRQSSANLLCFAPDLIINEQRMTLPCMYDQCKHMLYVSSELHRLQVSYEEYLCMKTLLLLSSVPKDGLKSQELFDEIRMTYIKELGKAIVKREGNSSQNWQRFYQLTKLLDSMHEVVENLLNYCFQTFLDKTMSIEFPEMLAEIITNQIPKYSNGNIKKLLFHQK

Take `Cc1cc(N=Nc2ccccc2C)ccc1N`: the Potency is 6.11 µM (active) and 6.86 µM (active) in assay [1]; 48.6 µM (active) in [2]; 19.3 µM (active) and 15.4 µM (active) in assay [3]; 15.4 µM (active) and 30.6 µM (active) in [4]. Also, the molecule was classed as inactive in assay [5], in assay [6], in [8], in assay [9], in [11] and in assay [12]. In addition, the call in assay [14] was inactive. Moreover, the Potency result in assay [7], in assay [10], in assay [13], in assay [15] and in assay [16] was “inactive” in each case.
On to `CCCCCCCCCCCCCCCC[N+](C)(C)C`, for which the Potency entry in assay [1], in [2], in assay [3], in assay [7], in assay [10] and in [13] was “inactive” throughout. Besides, the Potency entry in assay [15] is “inactive”. Besides, in assay [4], the Potency is 13.3 µM (active) and 10.5 µM (active) and 27.3 µM (active). In addition, the molecule was classed as inactive in assay [5], in assay [6], in [8], in assay [9], in assay [11] and in assay [12]. Also, the molecule was classed as inactive in assay [14].
With `CC1(C)[C@H](C(=O)O[C@H](C#N)c2cccc(Oc3ccccc3)c2)[C@@H]1/C=C(\Cl)C(F)(F)F`, the Potency result in assay [1], in assay [17], in [2], in [7], in [10] and in assay [13] was “inactive” each time. The Potency result in assay [15] and in [16] was “inactive” each time. In addition, the Potency in [4] is 25.3 µM (active). Further, the call in [5], in assay [6], in assay [8], in assay [9], in assay [11] and in assay [12] was inactive. Further, the molecule was called inactive in assay [14].
Consider `Clc1ccc(CSC(Cn2ccnc2)c2ccc(Cl)cc2Cl)cc1` (stereo not given), for which the Potency result in [1], in [2] and in [3] was “inactive” each time. Besides, in [5], the fluorescence, relative to Rose Bengal was -0.0239% [at 18.6 µM]. In addition, the fluorescence, % of fluorescein control in [6] is -0.0068% [at 18.6 µM]; in assay [14], -0.107% [at 18.6 µM]. Moreover, in assay [7], the fluorescence, % of triamterene was -0.071% [at 18.6 µM]. Further, the fluorescence, % of fluorescent control in assay [8] was 0.517% [at 18.6 µM]; in [10], 0.0923% [at 18.6 µM]; in assay [12], 0.289% [at 18.6 µM]; in assay [15], 0.0355% [at 18.6 µM]. In addition, the fluorescence, % of fluorescein in [9] is -0.0144% [at 18.6 µM]. Also, the activity change in assay [11] is -0.0182% [at 18.6 µM]. In assay [18], the fluorescence, % of Rose Bengal is -0.065% [at 18.6 µM].
For `CCCCCCCCCCCCCCC(Br)C(=O)O` (stereo not given), the Potency entry in assay [1], in assay [3], in assay [7], in assay [10], in [13] and in [15] was “inactive” in each case. The Potency in assay [17] is 54.5 µM (active). The outcome in assay [5], in [6], in [9], in [11], in [12] and in assay [18] was inactive. In assay [14], the outcome was inactive.
As for `Oc1c(Cl)c(Cl)cc(Cl)c1Cl`, the Potency entry in assay [1], in [17], in assay [3], in [7], in assay [10] and in assay [13] was “inactive” each time. For the same molecule, the Potency entry in assay [15] is “inactive”. Besides, the Potency in [4] was 5.3 µM (active). For the same molecule, the outcome in [5], in assay [6], in [9], in [11], in assay [12] and in assay [18] was inactive. Besides, the result in assay [14] was inactive.
For `CC(C)(C)C(O)/C(=C\c1ccc(Cl)cc1Cl)n1cncn1` (stereo not given), the Potency entry in assay [1], in assay [17], in assay [7], in [10], in [13] and in assay [15] was “inactive” each time. Further, the Potency in assay [4] is 10.4 µM (active). Moreover, the result in assay [5], in assay [6], in assay [8], in assay [9], in [11] and in assay [12] was inactive. The outcome in assay [18] and in assay [14] was inactive.
